Experimental data from PubChem BioAssay (Tox21).
Results filed as inconclusive are left out. Calls of active or inactive are those of the source. Unless noted, calls come from the whole dose curve.

Experiments:
[1] = Nuclear factor erythroid 2-related factor 2/antioxidant responsive element (Nrf2/ARE) small molecule agonists: qHTS cell viability counter screen in human keratinocytes (AID 1919968; active = well fitted curve in the direction sought with a large enough effect in the repeat runs; an effect the other way counts as inactive or inconclusive; note: nearly all actives have a fitted effect of over 55% in size)
In short: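 Measured as CellTiter-Fluor fluorescence, this readout tracks cytotoxicity in the same wells as the ARE-luciferase screen. HaCaT reporter cells (1,500/well) received compounds after a 5 h pre-incubation and were exposed for 23 h.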

[2] = Nuclear factor erythroid 2-related factor 2/antioxidant responsive element (Nrf2/ARE) small molecule agonists: luciferase reporter gene qHTS assay in human keratinocytes (AID 1919969); note: nearly all actives have a fitted effect of over 35% in size; note: potency is the fitted concentration of half-maximal effect
[3] = target: Gonadotropin-releasing hormone receptor (Homo sapiens) (UniProt P30968); assay: Human gonadotropin-releasing hormone receptor (GnRHR) small molecule agonists, calcium flux assay in GnRHR-HEK293 cells (AID 1920063); note: nearly all actives have a fitted effect of over 35% in size
In short: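 Fluorescence kinetics (480 nm excitation, 540 nm emission; 3 min, 1 s steps) report calcium mobilisation in human GnRHR-HEK293 cells in agonist mode. Dye incubation: 1 h, 37 C.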

[4] = target: KiSS-1 receptor (Homo sapiens) (UniProt Q969F8); assay: Human kisspeptin (KISS1R) small molecule agonists, calcium flux assay in KISS1R-HEK293 cells (AID 1920064; active = well fitted curve in the direction sought with a large enough effect in the repeat runs; an effect the other way counts as inactive or inconclusive)
In short: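 Measures KISS1R agonism through calcium-sensitive dye fluorescence in stably transfected HEK293 cells, read for 3 min after pin-tool compound delivery; 15-point titrations in triplicate.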

[5] = G protein-coupled receptor (GPCR) small molecule agonists, calcium flux assay: HEK293 wild type cell line counter screen (AID 1920065)
In short: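 Readout: fluorescence at 480 nm excitation/540 nm emission, sampled at 1 s intervals for 3 min. Cells had been cultured 18 h, then dye-loaded 1 h at 37 C before compound or ATP addition.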

[6] = p53 small molecule agonists, cell-based qHTS assay with human liver microsomes (AID 1963577)
In short: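 p53RE-bla reporter cells were pre-incubated 5 h at 37 C, then treated with compounds plus human liver microsomes (0.5 mg/mL final) and NADPH (0.5 mg/mL final) for 16 h at 37 C. Beta-lactamase activity was read by LiveBLAzer fluorescence after 2 h at room temperature.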

[7] = p53 small molecule agonists, cell-based qHTS assay with rat liver microsomes (AID 1963578)
In short: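 p53RE-bla cells were exposed to compounds together with rat liver microsomes (0.5 mg/mL final) and NADPH (0.5 mg/mL final) for 16 h at 37 C, then read by LiveBLAzer beta-lactamase fluorescence after 2 h at room temperature.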

[8] = p53 small molecule agonists, cell-based qHTS assay with human liver microsomes: qHTS cell viability counter screen (AID 1963579); note: nearly all actives have a fitted effect of over 45% in size
In short: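 p53RE-bla cells (4,000/well) were pre-incubated 5 h at 37 C, then given compounds in DMSO plus human liver microsomes (0.5 mg/mL final) and NADPH (0.5 mg/mL final) for 16 h at 37 C. Viability was read by CellTiter-Glo luminescence.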

[9] = p53 small molecule agonists, cell-based qHTS assay with rat liver microsomes: qHTS cell viability counter screen (AID 1963580); note: nearly all actives have a fitted effect of over 45% in size
In short: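 Viability is assessed in parallel with the p53 reporter read: HCT-116 p53RE-bla cells receive compounds plus rat microsomes and NADPH (0.5 mg/mL final apiece), incubate 16 h at 37 C, and then CellTiter-Glo luminescence is recorded.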

[10] = p53 small molecule agonists, cell-based qHTS assay (AID 1963582; active = well fitted activation curve with a large enough effect in the signal ratio in the repeat runs, not every such curve was filed as active; the % refers to the signal ratio)
In short: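 Compounds are pin-transferred in DMSO onto p53RE-bla cells and incubated 16 h at 37 C. The B/G FRET beta-lactamase substrate is then applied for 2 h at RT and fluorescence recorded.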

[11] = target: 5-hydroxytryptamine receptor 2A (Homo sapiens) (UniProt P28223); assay: 5-hydroxytryptamine receptor 2A (HTR2A) small molecule agonists, cell-based qHTS assay (AID 1963587); note: nearly all actives have a fitted effect of over 30% in size
In short: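 CHO cells stably expressing human HTR2A, plated 18 h, loaded with calcium dye 1 h at 37 C. Agonist mode: compounds added and intracellular calcium fluorescence recorded kinetically for 2 min at 1 sec intervals.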

[12] = target: Muscarinic acetylcholine receptor M1 (Homo sapiens) (UniProt P11229); assay: Cholinergic receptor muscarinic 1 (CHRM1) small molecule antagonists, cell-based qHTS assay (AID 1963588); note: nearly all actives have a fitted effect of over 40% in size
In short: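 CHRM1-CHO calcium-flux assay, antagonist mode. Cells were seeded 18 h, dye-loaded 1 h at 37 C and given compound for 5 min at RT, then acetylcholine was added at 50nM. FDSS fluorescence was read 3 min; 15 concentrations, three runs.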

[13] = target: Muscarinic acetylcholine receptor M1 (Homo sapiens) (UniProt P11229); assay: Cholinergic receptor muscarinic 1 (CHRM1) small molecule agonists, cell-based qHTS assay (AID 1963589); note: nearly all actives have a fitted effect of over 35% in size
In short: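 Each compound was tested at 15 concentrations across three independent runs on dye-loaded CHO cells stably expressing human CHRM1, reading intracellular calcium fluorescence kinetically at 1 sec intervals.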

[14] = target: Beta-2 adrenergic receptor (Homo sapiens) (UniProt P07550); assay: Adrenergic beta2 receptor (ADRB2) small molecule antagonists, cell-based qHTS assay (AID 1963592); note: series mostly up to about 92 µM; nearly all actives have a fitted effect of over 50% in size
In short: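 Cells (CHO, stable ADRB2 overexpression) incubated 18-20hr at 37C; compounds added from DMSO; agonist mix (1nM isoproterenol, 100uM IBMX, 25uM Ro-20-1724) added; 0.5hr RT; d2-cAMP and anti-cAMP-cryptate added; 1hr RT; 665/615 nm read.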

[15] = target: D(2) dopamine receptor (Homo sapiens) (UniProt P14416); assay: Dopamine D2 receptor (DRD2) small molecule antagonists, cell-based qHTS assay (AID 1963595; active = well fitted inhibition curve with a large enough effect in the signal ratio in the repeat runs, with a control signal flat; the % refers to the signal ratio)
In short: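 HEK293 cells stably expressing DRD2, preincubated with 0.1 mM Ro20-1724 and compounds 10 min, were stimulated with 200 nM NKH477 plus 12 nM quinpirole for 30 min at room temperature; cAMP measured by HTRF (665/620 nm).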

[16] = target: 5-hydroxytryptamine receptor 2A (Homo sapiens) (UniProt P28223); assay: 5-hydroxytryptamine receptor 2A (HTR2A) small molecule antagonists, cell-based qHTS assay (AID 1963586); note: nearly all actives have a fitted effect of over 45% in size
In short: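 Antagonist-mode intracellular calcium assay: DOI (4 nM) added after 5 min compound pre-incubation at room temperature to dye-loaded HTR2A-CHO cells. Fluorescence followed for 3 min, sampled every second.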

[17] = cAMP Responsive Elements (CRE) small molecule agonists, cell-based qHTS assay (AID 1963590)
In short: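 Cell line: CRE-bla HEK 293T; medium DMEM/10% dialyzed FBS/0.1 mM NEAA/1 mM pyruvate/25 mM HEPES; 3 h compound exposure; beta-lactamase FRET readout after 2 h substrate loading at RT.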

[18] = cAMP Responsive Elements (CRE) small molecule antagonists, cell-based qHTS assay (AID 1963591; active = well fitted inhibition curve with a large enough effect in the signal ratio in the repeat runs, not every such curve was filed as active; the % refers to the signal ratio)
In short: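 Inhibition of NKH477-driven (0.25 uM final) CRE-beta-lactamase signal in HEK293T cells, 3 h compound exposure at 37 °C, detected by FRET substrate fluorescence.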

[19] = target: D(2) dopamine receptor (Homo sapiens) (UniProt P14416); assay: Dopamine D2 receptor (DRD2) small molecule agonists, cell-based qHTS assay (AID 1963594); note: nearly all actives have a fitted effect of over 35% in size
In short: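 HEK293 cells stably expressing human DRD2, pre-treated with PDE inhibitor Ro20-1724 (0.1 mM final) and compound 10 min at room temperature, then stimulated with NKH477 (200nM […]) for 30 min. cAMP read by HTRF (665/620 nm).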

[20] = target: Beta-2 adrenergic receptor (Homo sapiens) (UniProt P07550); assay: Adrenergic beta2 receptor (ADRB2) small molecule agonists, cell-based qHTS assay (AID 1963593);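 note: CHO cells stably overexpressing human ADRB2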
In short: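 CHO cells stably over-expressing ADRB2 were plated overnight at 37C, then dosed with compounds plus a stimulation mix containing 100uM IBMX and 25uM Ro-20-1724 for 0.5hr at room temperature. cAMP was measured by HTRF competition, 1hr.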
% is set by controls: 0 for no effect and ±100 for the full control effect.

Chain of KiSS-1 receptor (Homo sapiens) (Q969F8 whole entry, looked up): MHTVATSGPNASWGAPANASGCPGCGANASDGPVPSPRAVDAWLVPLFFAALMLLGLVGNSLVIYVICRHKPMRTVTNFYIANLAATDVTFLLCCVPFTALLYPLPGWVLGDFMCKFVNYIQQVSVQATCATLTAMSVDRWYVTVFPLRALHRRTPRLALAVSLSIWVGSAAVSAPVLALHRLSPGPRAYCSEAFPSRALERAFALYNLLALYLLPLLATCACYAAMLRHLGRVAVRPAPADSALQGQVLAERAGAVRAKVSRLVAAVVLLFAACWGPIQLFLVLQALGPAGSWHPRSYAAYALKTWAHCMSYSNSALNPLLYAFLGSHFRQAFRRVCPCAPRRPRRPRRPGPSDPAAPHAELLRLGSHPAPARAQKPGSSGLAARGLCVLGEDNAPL
Chain of Muscarinic acetylcholine receptor M1 (Homo sapiens) (P11229 whole entry, looked up): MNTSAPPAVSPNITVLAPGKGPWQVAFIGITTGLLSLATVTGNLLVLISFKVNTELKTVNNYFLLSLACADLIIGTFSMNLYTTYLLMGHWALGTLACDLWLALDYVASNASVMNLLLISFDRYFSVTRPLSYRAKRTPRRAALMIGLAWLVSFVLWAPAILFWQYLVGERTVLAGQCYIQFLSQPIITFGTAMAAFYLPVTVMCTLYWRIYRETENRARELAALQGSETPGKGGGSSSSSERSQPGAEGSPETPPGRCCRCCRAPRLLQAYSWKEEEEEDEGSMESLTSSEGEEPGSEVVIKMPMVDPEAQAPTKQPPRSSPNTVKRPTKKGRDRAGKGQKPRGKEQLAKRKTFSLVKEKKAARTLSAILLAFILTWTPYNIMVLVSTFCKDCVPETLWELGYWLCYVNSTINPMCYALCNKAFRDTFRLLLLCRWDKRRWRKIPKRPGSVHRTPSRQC
Chain of Gonadotropin-releasing hormone receptor (Homo sapiens) (P30968 whole entry, looked up): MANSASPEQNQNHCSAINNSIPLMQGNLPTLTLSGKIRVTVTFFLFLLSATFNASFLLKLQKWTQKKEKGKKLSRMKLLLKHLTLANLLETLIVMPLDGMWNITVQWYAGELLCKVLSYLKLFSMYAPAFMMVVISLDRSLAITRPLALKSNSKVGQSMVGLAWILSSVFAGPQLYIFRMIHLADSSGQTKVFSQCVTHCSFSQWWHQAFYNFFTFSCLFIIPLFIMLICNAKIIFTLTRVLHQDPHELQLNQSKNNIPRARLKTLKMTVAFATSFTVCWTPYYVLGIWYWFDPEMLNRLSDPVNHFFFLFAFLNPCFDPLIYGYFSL
Chain of Beta-2 adrenergic receptor (Homo sapiens) (P07550 whole entry, looked up): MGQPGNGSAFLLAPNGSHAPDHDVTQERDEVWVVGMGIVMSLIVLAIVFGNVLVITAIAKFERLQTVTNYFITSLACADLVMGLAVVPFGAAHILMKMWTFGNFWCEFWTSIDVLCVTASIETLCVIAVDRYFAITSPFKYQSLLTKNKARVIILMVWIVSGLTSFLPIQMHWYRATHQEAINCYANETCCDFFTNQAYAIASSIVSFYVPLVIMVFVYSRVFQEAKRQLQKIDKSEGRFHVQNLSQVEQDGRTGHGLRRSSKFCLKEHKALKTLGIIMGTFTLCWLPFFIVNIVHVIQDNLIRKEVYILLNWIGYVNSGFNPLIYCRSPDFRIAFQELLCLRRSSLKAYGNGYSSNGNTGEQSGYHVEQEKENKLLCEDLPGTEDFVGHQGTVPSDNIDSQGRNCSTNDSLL
Chain of D(2) dopamine receptor (Homo sapiens) (P14416 whole entry, looked up): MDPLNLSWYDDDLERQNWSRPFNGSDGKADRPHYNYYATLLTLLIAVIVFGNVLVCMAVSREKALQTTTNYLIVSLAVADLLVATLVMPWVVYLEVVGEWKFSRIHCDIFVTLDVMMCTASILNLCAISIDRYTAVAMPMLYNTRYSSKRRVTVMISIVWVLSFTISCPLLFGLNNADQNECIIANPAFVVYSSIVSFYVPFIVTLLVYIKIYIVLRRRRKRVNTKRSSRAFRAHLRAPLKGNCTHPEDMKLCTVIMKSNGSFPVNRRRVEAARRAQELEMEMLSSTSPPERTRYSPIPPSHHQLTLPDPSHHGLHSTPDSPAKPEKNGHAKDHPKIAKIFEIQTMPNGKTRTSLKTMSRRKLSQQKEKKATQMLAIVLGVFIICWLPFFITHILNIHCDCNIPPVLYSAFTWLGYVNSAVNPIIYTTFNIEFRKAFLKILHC
Chain of 5-hydroxytryptamine receptor 2A (Homo sapiens) (P28223 whole entry, looked up): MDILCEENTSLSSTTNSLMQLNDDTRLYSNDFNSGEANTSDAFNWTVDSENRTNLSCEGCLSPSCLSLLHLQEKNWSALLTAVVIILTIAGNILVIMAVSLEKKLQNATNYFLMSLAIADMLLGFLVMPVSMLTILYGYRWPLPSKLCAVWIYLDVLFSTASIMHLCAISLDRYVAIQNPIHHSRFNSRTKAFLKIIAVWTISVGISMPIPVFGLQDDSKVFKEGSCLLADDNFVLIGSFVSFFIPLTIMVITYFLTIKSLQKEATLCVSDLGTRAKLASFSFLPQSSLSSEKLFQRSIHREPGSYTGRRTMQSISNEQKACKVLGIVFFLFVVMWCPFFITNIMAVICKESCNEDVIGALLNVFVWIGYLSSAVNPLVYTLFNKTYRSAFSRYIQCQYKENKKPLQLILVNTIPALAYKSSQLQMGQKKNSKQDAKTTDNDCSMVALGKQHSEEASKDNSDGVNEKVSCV

CCOC(=O)[C@H](CCc1ccccc1)N[C@@H](C)C(=O)N(CC(=O)O)C1Cc2ccccc2C1
inactive: Potency [1] | Potency [2] | Potency [3] | outcome [4] | outcome [5] | Potency [6] | Potency [7] | Potency [8] | Potency [9] | Potency [10] | Potency [11] | Potency [12] | Potency [13] | Potency [14] | Potency [15]

Cc1ccc(Cl)cc1Cl
inactive: Potency [1] | Potency [2] | Potency [3] | outcome [4] | outcome [5] | Potency [6] | Potency [7] | Potency [8] | Potency [9] | Potency [10] | Potency [16] | Potency [11] | Potency [13] | Potency [17] | Potency [18] | Potency [14] | Potency [19] | Potency [15]

CC=C(Cl)Cl
inactive: Potency [1] | Potency [2] | Potency [3] | outcome [4] | outcome [5] | Potency [6] | Potency [7] | Potency [8] | Potency [9] | Potency [10] | Potency [16] | Potency [11] | Potency [13] | Potency [17] | Potency [18] | Potency [14] | Potency [19] | Potency [15]

NS(=O)(=O)c1cc(-c2nn[nH]n2)c(NCc2cccs2)cc1Cl
inactive: Potency [1] | Potency [2] | Potency [3] | outcome [4] | outcome [5] | Potency [6] | Potency [7] | Potency [8] | Potency [9] | Potency [10] | Potency [16] | Potency [12] | Potency [13] | Potency [17] | Potency [18] | Potency [14] | Potency [20] | Potency [19]

O=CC(=O)c1ccccc1
inactive: Potency [1] | Potency [3] | outcome [4] | outcome [5] | Potency [6] | Potency [7] | Potency [8] | Potency [9] | Potency [10] | Potency [16] | Potency [11] | Potency [12] | Potency [17] | Potency [19] | Potency [15]
active: Potency [2] 68.7 µM

NCCCNCCSP(=O)(O)O
inactive: activity change, negative = cytotoxicity [1] -4.44% [at 8.39 µM] | activity, positive = activation [2] -4.57% [at 8.39 µM] | activity change [3] -1.6% [at 5.22 µM, active compounds read high] | activation [4] -1.03% [at 6.97 µM] | activation [5] -0.178% [at 5.23 µM] | activation [6] 9.01% [at 5.99 µM] | activation [7] 0.418% [at 5.99 µM] | activity change, negative = cytotoxicity [8] -1.63% [at 5.99 µM] | activity change, negative = cytotoxicity [9] 7.5% [at 5.99 µM] | activation [10] 1.38% [at 5.99 µM] | activation [17] 0.961% [at 8.39 µM] | activity change, negative = inhibition [18] 10.3% [at 8.39 µM] | activity change, negative = inhibition [14] -7.99% [at 8.39 µM] | activation [20] -33.3% [at 8.39 µM] | activation [19] -13.4% [at 8.39 µM] | activity change, negative = inhibition [15] 5.25% [at 8.38 µM]

O=C(O)C(Cc1cc(I)c(O)c(I)c1)c1ccccc1 (stereo not drawn)
inactive: Potency [1] | Potency [2] | Potency [3] | outcome [4] | outcome [5] | Potency [6] | Potency [7] | Potency [8] | Potency [9] | Potency [10] | Potency [16] | Potency [11] | Potency [12] | Potency [13] | Potency [18] | Potency [14] | Potency [19]
